Screens as filed in PubChem BioAssay.
CendR NRP1 mod = alters CendR peptide binding to human NRP-1. O14786. FAM-RPARPAR peptide binding to NRP-1, fluorescence polarization. inhibition, % at 25 µM. actives 0.85% (n = 360,000). AID 602438;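 active means inhibition or corrected inhibition above about 18%, plus a signal ratio from 0.5 to 1.5, limit read from the data, passing the limit was not always enough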
CRFR2-BP antag = CRF-BP/CRF-R2 complex antagonism; HEK293 CRF-R2/CRF-BP, CRF-induced calcium fluorescence; inhibition, % at 11.8 µM; actives 0.59% (n = 350,000); AID 588475;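 active means inhibition of the ligand-induced calcium signal above about 50% at the single tested concentration, limit read from the data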
Myeloid diff 2 = promotes myeloid progenitor differentiation; ER-HoxA9 myeloid progenitors, lysozyme-GFP differentiation, flow cytometry; actives 1% (n = 360,000); calls only at 10 µM;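 active means normalized GFP-positive differentiation at or above the plate's own cutoff, the solvent-only control mean plus 3 SD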;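 further: cells exposed to compound for four days before flow analysis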
FAS-TE inh = FAS thioesterase (human) inhibition | P49327 | recombinant FAS-TE, OMFH fluorogenic substrate, fluorescence endpoint | inhibition, % at 15 µM | actives 0.67% (n = 360,000) | AID 602261;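 active means compounds whose normalised, plate-corrected inhibition of enzyme fluorescence in the single-dose primary screen is 50% or more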
NadD block = inhibitors of Staphylococcus aureus NadD | inhibition, % at 20 µM | actives 0.78% (n = 360,000) | purified NadD enzyme, colorimetric absorbance read-out | AID 602399; in the data active means inhibition above about 26%
Hits are given with their value; . = inactive; ? = inconclusive; / = not tested or not shown; + = active, no number; ! = not active in a repeat. A selection: hits, their analogues and other compounds. The true share with any hit is near 3.6%.

SMILES	CendR NRP1 mod	CRFR2-BP antag	Myeloid diff 2	FAS-TE inh	NadD block
N=c1c2c3c(sc2nc2n1CCC2)CCCC3	.	.	.	.	.
CCn1c(/C=C/c2c(C)[nH]c3ccccc23)nc2ccccc2c1=O	.	.	+	.	.
CCOC(=O)[C@H]1[C@H]2COc3ccccc3[C@@H]2N2C(=O)c3cc(Cl)ccc3NC(=O)[C@@]12C	23.3	.	.	.	.
CCCOc1ccc(C2C(C(=O)OC)=CN(CCOC)C=C2C(=O)OC)cc1	28	.	.	.	.
COCCN(Cc1ccccc1)C(=O)c1cc(S(=O)(=O)N2CCCCCC2)ccc1OC	.	.	.	.	.
O=C(N=Nc1c(O)[nH]c2ccc(Cl)cc12)c1cc(-c2cccs2)nc2ccccc12	.	.	.	.	34
CN(C)CCN(C(=O)c1ccc2ccccc2c1)c1nc2cc3c(cc2s1)OCO3	.	.	.	.	.
CSc1nsc(/C=C/Nc2ccc(F)cc2F)c1C#N	.	.	+	.	.
CC(C)CNC(=O)/C=C/C=C/CCCC/C=C/c1ccc2c(c1)OCO2	25	.	.	.	.
Cn1c(=O)c2cc3ccc(Cl)cc3nc2n(C)c1=O	.	52	.	.	.
O=C(NCc1ccc2c(c1)OCO2)c1c(F)c(F)c(F)c(F)c1F	.	61	.	.	.
Cc1coc(NC(=O)CSc2nc(-c3ccc(Cl)cc3)cc(C(F)(F)F)c2C#N)n1	.	.	+	.	.
Cc1[nH]c2ccccc2c1C(=O)C(C)OC(=O)c1ccc(NC(=O)CC#N)cc1 (stereo not drawn)	.	.	+	.	.
CCCCNC1=CC(=O)C(NCCCC)=CC1=O	.	.	.	.	.
O=S1(=O)CCOC[C@H](Cc2ccccc2)N1Cc1ccc(Cl)cc1	29	.	.	.	.
CC(=O)c1cccc(OCC(=O)N(Cc2ccco2)c2c(N)n(Cc3ccccc3)c(=O)[nH]c2=O)c1	.	.	+	.	.
O=C(O)CN1C(=O)/C(=C/C=C/c2ccccc2)SC1=S	.	.	.	.	.
CC(=O)Nc1cccc(N/C=C(\C=O)c2nc3ccccc3o2)c1	.	.	+	.	.
C=CCn1c(=N)c(C#N)cc2c(=O)n3ccccc3nc21	36	.	.	.	.
C#CC[N+](C)(C)CC#Cc1ccc(Cl)cc1	.	.	.	.	.
OCCN1CCN(CC(O)COc2ccc(C34CC5CC(CC(C5)C3)C4)cc2)CC1 (stereo not drawn)	.	.	+	.	.
CCCn1c(=N)c(S(=O)(=O)c2ccccc2)cc2c(=O)n3ccccc3nc21	.	110	.	.	.
COc1ccc(-c2c(-c3cccc(C)c3)oc3ccc(-c4ccc5c(c4)OCO5)cc23)cn1	.	.	.	.	.
COc1ccc(C(=O)NC(=O)Nc2ncccc2C)cc1	31	.	.	.	.
Cc1cc(Cl)ccc1OCC(O)CNCCc1ccc(S(N)(=O)=O)cc1 (stereo not drawn)	.	.	.	.	.
SMILES	CendR NRP1 mod	CRFR2-BP antag	Myeloid diff 2	FAS-TE inh	NadD block
CC(OC(=O)c1cc(-c2cccnc2)nc2ccccc12)C(=O)Nc1ccc2ccccc2c1 (stereo not drawn)	.	.	.	.	.
Nc1ccc(-n2cnc3cc([N+](=O)[O-])ccc32)cc1	.	.	+	.	.
COc1cc(Cl)c(C)cc1NC(=O)c1ccc2c(SCC(=O)O)c3c(nc2c1)CCCC3	.	.	.	.	.
COC(=O)CCC(=O)OC1(C)C(=O)C=C2C=C3CCCN3C=C2C1=O (stereo not drawn)	41	.	.	.	.
CC(C)N1CCc2c(sc(NC(=O)c3ccc(S(=O)(=O)N4CCc5ccccc54)cc3)c2C(N)=O)C1	.	.	+	.	.
COc1ccc(OC)c(S(=O)(=O)Nc2c(C)cccc2C)c1	.	.	.	.	.
CCCNC(=O)c1cc(C2CCCCN2C(=O)c2cc(OC)c(C)c(OC)c2)on1 (stereo not drawn)	.	/	.	.	.
Cc1ccccc1OCC(=O)NC(C)c1ccccc1 (stereo not drawn)	.	.	.	.	.
Cc1cccc(Oc2cc([N+](=O)[O-])cc3c2C(=O)Nc2ccccc2O3)c1	.	.	.	.	.
O=C(c1ccc(S(=O)(=O)N2CCCC2)cc1)N1CCCCCC1	.	.	.	.	.
CC(C)=CCC/C(C)=C/CNC(=O)C[C@H]1C[C@H](C(=O)N2CCCCC2)[C@@]2(CCc3ccccc3)c3[nH]c4cc(CCC(=O)N(C)C)ccc4c3CCN2C1=O	.	.	+	.	.
COc1ccc(CNC(=O)c2sc(=S)n(-c3ccc(OC)cc3)c2N)cc1	.	66	.	.	.
Cc1nnc(NC(=O)CCSc2ccc(Cl)cc2)s1	.	.	.	.	.
CC[C@@]12C(=O)N(c3cccc(C)c3)C(=O)N1[C@H](c1ccc(Br)cc1)[C@@H]1C(=O)N(C(C)(C)C)C(=O)[C@@H]12	.	.	.	.	.
COc1ccc(S(=O)(=O)N2CCOCC2)cc1NC(=O)C1CC(=O)N(c2ccc3c(c2)OCCO3)C1 (stereo not drawn)	.	.	.	.	.
Cc1ccc(NC(=O)C(C)N=C2NS(=O)(=O)c3ccccc32)cc1F (stereo not drawn)	21	.	.	.	.
COc1ccc(-c2nnc(-c3cc4ccccc4oc3=O)o2)cc1	.	.	.	.	.
O=C(CNCC1CCCO1)NCc1ccco1 (stereo not drawn)	.	.	+	.	.
CCOc1ccc2oc(C(=O)N(CC)CC(=O)Nc3c(F)cccc3F)c(C)c2c1	.	.	.	.	.
COC/C=C/C1=CC2=CC(=O)C(C)(OC(=O)c3cnc4ccccc4n3)C(=O)C2=CN1Cc1ccccc1 (stereo not drawn)	24.9	.	.	.	.
COc1cc(S(=O)(=O)NCc2ccncc2)ccc1Br	.	.	?	.	.
COc1ccc(N2C(=O)CSC2c2ccc([N+](=O)[O-])cc2)cc1 (stereo not drawn)	.	83	.	.	.
Cc1ccnc(NC(=O)CCC(=O)N(CC(=O)NCCc2ccccc2)c2ccc(F)cc2)c1	.	.	.	.	.
CC(C)C[C@H]1COCCS(=O)(=O)N1Cc1ccccc1F	25	.	.	.	.
CC(C)C[C@H](NC(=O)OC(C)(C)C)C(=O)NCC1CCC(C(=O)N[C@@H](Cc2ccccc2)C(=O)O)CC1 (stereo partly drawn)	.	.	.	.	.
SMILES	CendR NRP1 mod	CRFR2-BP antag	Myeloid diff 2	FAS-TE inh	NadD block
CNc1c2c(nn1C)CCCC2	.	.	+!	.	.
CCc1nc2ccccc2c(C(=O)Nc2ccc(F)cc2)c1C	.	.	.	.	.
O=C(N/N=C\c1cc(Br)c(Br)o1)c1cncc(Br)c1	.	.	.	.	.
CC(C(=O)N1CCc2ccccc21)N1CCN(S(=O)(=O)c2cccc(C(F)(F)F)c2)CC1 (stereo not drawn)	.	.	.	.	.
C=Cc1c(C)c2cc3[nH]c(cc4nc(cc5nc(cc1[nH]2)C(C)=C5CCC(=O)O)C(CCC(=O)O)=C4C)c(C)c3C=C	20!	.	.	.	.
O=C(COc1cc(Cl)c(Cl)cc1Cl)NCCN1CCOCC1	.	.	+	.	.
